Screening data deposited in PubChem BioAssay by several laboratories.
A selection: hits, their analogues and other compounds. The true share with any hit is near 4%.
Mtb UGM inh: blocks M. tuberculosis UGM enzyme. purified UGM, fluorescence polarization probe displacement. inhibition, % at 10 µM. AID 504406. actives 0.06% (n = 320,000); in the data active = inhibition above about 10%, passing the limit was not always enough; inconclusive = no clear call, values can overlap the other calls
Target sequence (P9WIQ1 whole entry, looked up): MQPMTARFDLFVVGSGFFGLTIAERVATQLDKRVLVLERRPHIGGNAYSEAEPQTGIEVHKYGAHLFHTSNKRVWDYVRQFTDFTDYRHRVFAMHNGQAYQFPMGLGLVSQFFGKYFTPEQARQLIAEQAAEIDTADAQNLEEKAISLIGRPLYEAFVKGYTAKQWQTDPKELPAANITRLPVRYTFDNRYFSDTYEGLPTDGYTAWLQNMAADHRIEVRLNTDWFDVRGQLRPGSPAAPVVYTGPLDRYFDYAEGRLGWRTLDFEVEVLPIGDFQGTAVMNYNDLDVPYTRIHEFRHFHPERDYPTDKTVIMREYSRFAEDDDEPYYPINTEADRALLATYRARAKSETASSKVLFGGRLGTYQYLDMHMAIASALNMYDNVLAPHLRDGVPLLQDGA
RecA intein inh: blocks M. tuberculosis RecA intein splicing; cell-free RecA intein splicing, fluorescence; inhibition, % (no concentration beside the values); P9WHJ3; actives 0.75% (n = 290,000); AID 2221; in the data active = inhibition above about 30%; inconclusive = no clear call, values can overlap the other calls;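 note: 0% = vehicle wells and 100% = reference inhibitor control wells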
Mtb bLac sens: beta-lactam sensitization of Mtb H37Rv. M. tuberculosis H37Rv growth with meropenem, percent inhibition. inhibition, % at 25 µM. actives 0.27% (n = 330,000);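 note: growth measured after seven days incubation then overnight dye step; 0% = bacteria only wells and 100% = bacteria with antibiotic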
Rv3671c inh: inhibitors of M. tuberculosis serine protease Rv3671c | inhibition, % at 5.96 µM | actives 0.048% (n = 320,000); in the data active = inhibition above about 38%;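 note: extracellular domain of Rv3671c used as enzyme; 0% = enzyme with DMSO and 100% = no enzyme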
FBA Mtb inh: Mtb fructose-bisphosphate aldolase inhibition. P9WQA3. purified M. tuberculosis FBA, fluorescence read-out. inhibition, % at 1 µM. actives 2.3% (n = 360,000). AID 588726; in the data active = inhibition above about 27%;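 note: 0% = vehicle and 100% = reference inhibitor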
GDH-TPI counter-1: inhibits GDH-TPI coupling enzymes, artifact for Mtb FBA screen | actives 1.2% (n = 360,000) | GDH-TPI coupled enzyme counterscreen, NADH absorbance | inhibition, % at 4.8 µM; in the data active = inhibition above about 30%;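 note: 0% = DMSO wells and 100% = wells lacking the enzyme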
Mtb FBA inh conf: confirmation of M. tuberculosis fructose-bisphosphate aldolase inhibitors; actives 78% (n = 5,600); inhibition, % at 1 µM; shares compounds with FBA Mtb inh; AID 651616; purified M. tuberculosis FBA, fluorescence read-out; in the data active = inhibition above about 27%;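 note: 0% = vehicle wells and 100% = reference inhibitor wells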
GDH-TPI counter-2: inhibits GDH-TPI coupling enzymes, flagging Mtb FBA hits | shares compounds with FBA Mtb inh | GDH-TPI coupled enzyme counterscreen, fluorescence | inhibition, % at 1 µM | actives 81% (n = 5,600); in the data active = inhibition above about 10%
GDH-TPI dose: counter-screen for M. tuberculosis FBA inhibitors: GDH-TPI dose response; actives 79% (n = 170); shares compounds with FBA Mtb inh; IC50, µM; GDH-TPI coupled enzyme assay, fluorescence, artifact counterscreen
Numbers without * were called inactive; i = inactive; u = inconclusive; x = no result given; + = active, no number. Unless noted, the rule behind the calls is not given here.

SMILES	Mtb UGM inh	RecA intein inh	Mtb bLac sens	Rv3671c inh	FBA Mtb inh	GDH-TPI counter-1	Mtb FBA inh conf	GDH-TPI counter-2	others
CCCc1cc(-n2ccnc2)n2c(nc3ccccc32)c1C#N	0.1	-37.6	22.9	-20.0	13.6	4.1	x	x
CCOC(=O)/C(C#N)=C/c1c(N2CCN(c3ccc(OC)cc3)CC2)nc2c(C)cccn2c1=O	-0.6	-1.6	36.0	x	0.0	9.0	x	x
Nc1nccc(/C=C/c2ccc(Cl)cc2)n1	-1.9	2.2	4.6	-1.5	30.1*	19.2	84.0*	49.2*
c1ccc2nc(N3CCCC3)c(N3CCCCC3)nc2c1	x	x	x	x	0.7	0.0	x	x
COc1cccc(NC(=O)Cc2nnc(SCC(=O)c3ccccc3)n2C)c1	x	2.8	x	x	83.4*	5.3	160.6*	122.4*
Cc1cc2c(=O)cc(-c3ccccc3)oc2c(C(=O)O)c1C	x	x	x	x	38.7*	x	55.9*	47.6*
CCO/C=C1/C(=O)N(c2ccc(OC)cc2)C(=O)c2ccccc21	-1.2	2.6	8.4	-9.7	12.2	-0.9	x	x
COc1ccc2oc(=O)c(C(=O)NCC3CCCO3)cc2c1 (stereo not given)	-0.6	-97.0	-3.8	-0.4	64.0*	14.9	79.3*	59.4*
Cc1ccc(S(=O)(=O)c2c(C)nn(-c3ccccc3)c2OC(=O)c2ccco2)cc1	-0.5	2.7	1.0	-10.7	0.1	-1.8	x	x
O=C(N/N=C/c1ccc2c(c1)OCO2)c1cc(-c2ccncc2)nc2ccccc12	1.5	-0.1	-0.9	-18.9	-6.7	23.0	x	x
Cc1cc(Nc2ccc([N+](=O)[O-])cc2)c2ccccc2n1	3.2	-0.4	0.9	-5.9	-1.5	25.2	x	x
CCc1nc(-c2ccc(OC)c(OC)c2)cc2cc(OC)c(OC)cc12	-1.6	-2.9	66.0	3.8	2.1	-1.1	x	x
Cc1ccc(-c2cc(C(=O)NCCCN3CCOCC3)c3ccccc3n2)cc1C	1.7	0.9	0.0	0.2	66.3*	7.0	70.2*	70.1*
CC(C)Cc1nc(N2CCOCC2)c(C#N)c2c1COC(C)(C)C2	0.0	3.1	5.0	5.8	36.5*	9.8	-1.4	-1.1
C=CCn1c(-c2ccc(N)cc2)nc2ccccc21	0.2	1.9	0.8	7.8	91.6*	12.0	11.6	-2.8
Cc1ccc2nc(-c3ccccc3)cc(C(=O)NCC3CCCO3)c2c1 (stereo not given)	1.7	3.6	2.6	-9.1	40.7*	6.9	80.6*	86.3*
CC(=O)N(C)c1ccc(NS(=O)(=O)c2cccc3nsnc23)cc1	-0.1	-0.4	2.6	-6.0	-0.8	-6.0	x	x
CC1=NN(c2ccccc2)C(=O)/C1=C\c1ccc(Br)s1	-0.2	13.5	5.7	-30.5	-1.8	5.2	x	x
Cc1c(C)c2ccc(OCC(=O)NCCCN3CCCC3=O)cc2oc1=O	-1.8	-0.3	u	5.0	86.6*	19.7	55.7*	45.7*
C/C=C(\C)C(=O)OC(C)(C)[C@@H]1Cc2cc3ccc(=O)oc3cc2O1	-0.1	x	-1.5	-9.1	92.6*	10.2	156.7*	113.8*
O=C(Cc1cccc2ccccc12)NCC(=O)N1CCN(Cc2cccc(C(F)(F)F)c2)CC1	0.8	x	13.9	-3.1	6.3	7.3	x	x
C/C(=N\NC(=O)C(C)Sc1ccccc1)c1ccc([N+](=O)[O-])cc1 (stereo not given)	1.4	-0.2	-15.0	-2.6	-0.3	9.6	x	x
CS(=O)(=O)Nc1ccccc1C(=O)NC1CC2CCC1C2 (stereo not given)	0.9	6.9	-2.9	-2.0	37.3*	4.3	65.5*	49.3*
COC(=O)C1N[C@@H]([C@@H](NC(=O)COc2ccccc2)C(=O)NC2CC2)SC1(C)C (stereo not given in full)	1.1	-0.3	-6.5	6.9	-0.6	-4.3	x	x
COc1ccc(Cl)cc1NC(=O)CN(C)C(=O)CCC(=O)c1cc(C)sc1C	0.0	1.1	-11.6	2.4	4.0	3.9	x	x
SMILES	Mtb UGM inh	RecA intein inh	Mtb bLac sens	Rv3671c inh	FBA Mtb inh	GDH-TPI counter-1	Mtb FBA inh conf	GDH-TPI counter-2	others
CNS(=O)(=O)c1cc(S(=O)(=O)NC)c2cccc3c2c1NC3=O	-1.6	-16.6	5.3	1.5	30.8*	22.8	91.8*	76.7*
CCOc1cc(-c2cc(-c3ccc(N)cc3)nc(N)c2C#N)ccc1O	2.7	-100.5	65.0	3.6	29.3*	29.4	51.9*	44.8*
CNC(=O)c1cc2cc(OC)ccc2oc1=N	1.1	-58.8	3.7	-0.4	53.8*	5.9	27.7*	15.7*
O=c1[nH]c(C2CCN(S(=O)(=O)c3ccccc3)CC2)nc2c1nnn2Cc1c(F)cccc1Cl	-0.9	-3.1	-3.0	-18.0	0.5	5.9	x	x
O=C(CSc1nc2ccccc2o1)Nc1nc2ccccc2s1	2.3	5.0	7.2	-13.3	4.9	-5.9	x	x
Cc1ccc(OCC(=O)N/N=C/c2cc([N+](=O)[O-])ccc2N2CCCCC2)cc1	1.2	-7.4	9.2	6.1	-1.4	12.4	x	x
CCOC(=O)CCCCCN1C(=O)c2cccc3cccc(c23)C1=O	-2.3	3.2	76.8	-9.2	28.2*	19.3	113.4*	66.6*
Cc1ccc(NC2=C/C(=N/S(=O)(=O)c3cccs3)c3ccccc3C2=O)cc1C	-0.3	8.5	3.2	-1.0	1.6	1.6	x	x
N#Cc1ccc(S(=O)(=O)N2CCC(C(=O)Nc3cccc(C(=O)NC4CC4)c3)CC2)cc1	1.3	x	-5.7	1.0	2.4	2.7	x	x
CCN1CCSc2ccc(C(=O)NCc3ccc(OC(C)C)cc3)cc21	-1.6	0.1	-3.9	8.3	41.7*	15.3	80.5*	55.7*
Cc1cc(OCC(=O)NCCCN2CCCC2=O)c2c(C)c(C)c(=O)oc2c1	2.1	5.9	-3.9	1.6	80.0*	0.4	+	+
Cc1cccn2c(=O)c3cc(C(=O)NC4CCCC4)c(=N)n(C4CCCCC4)c3nc12	-0.4	-187.7	8.6	2.5	67.4*	6.0	14.2	2.7	GDH-TPI dose=0.772*
COc1ccc(CN(C(=O)c2cccs2)c2ccccc2C(=O)O)cc1	2.5	-1.6	-5.3	5.4	6.6	15.8	x	x
CC(=O)CSc1nc(-c2ccccc2)c(-c2ccccc2)o1	1.0	4.4	5.8	1.7	50.2*	4.5	61.0*	43.5*
COc1cc(CCC(=O)OCC(=O)Nc2ccc(C)cc2Cl)cc(OC)c1OC	0.3	-1.8	-3.5	0.0	2.9	-3.0	x	x
COc1ccc(-n2cc(CN3CCCC3)c(-c3cccc(F)c3)n2)cc1	-0.9	-0.6	3.5	6.4	22.5	1.3	x	x
COC(=O)COc1cc(C)cc2oc(=O)c(CC(=O)OC)c(C)c12	-1.5	-3.0	-6.4	-8.9	92.7*	8.8	83.8*	66.2*
